In assay [1] the target is Ribosomal protein S6 kinase alpha-6 (Homo sapiens) (UniProt Q9UK32). To be noted: at 1 µM.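 Also: each value is a mean inhibition of RSK4 from a GSK PKIS panel screen.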
The target of assay [2] is T1, Serine/threonine-protein kinase Sgk1 (Homo sapiens) (UniProt O00141).
T1 sequence (whole entry): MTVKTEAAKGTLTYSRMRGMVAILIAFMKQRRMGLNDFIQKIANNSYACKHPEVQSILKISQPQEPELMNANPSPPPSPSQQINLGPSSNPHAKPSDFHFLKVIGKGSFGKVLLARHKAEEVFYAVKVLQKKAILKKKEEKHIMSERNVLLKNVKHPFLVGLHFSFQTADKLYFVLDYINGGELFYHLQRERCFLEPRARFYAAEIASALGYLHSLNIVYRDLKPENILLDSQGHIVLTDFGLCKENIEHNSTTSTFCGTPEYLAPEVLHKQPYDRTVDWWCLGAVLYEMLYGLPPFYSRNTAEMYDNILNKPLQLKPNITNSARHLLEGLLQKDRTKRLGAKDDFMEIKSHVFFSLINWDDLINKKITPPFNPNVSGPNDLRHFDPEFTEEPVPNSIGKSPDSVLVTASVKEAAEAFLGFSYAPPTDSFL
Particulars: at 0.1 µM.

The target of assay [3] is T1, Serine/threonine-protein kinase Sgk1 (Homo sapiens). Particulars: at 1 µM.
The target of assay [4] is T2, Serine/threonine-protein kinase Sgk2 (Homo sapiens) (UniProt Q9HBY8).
T2 sequence (whole entry): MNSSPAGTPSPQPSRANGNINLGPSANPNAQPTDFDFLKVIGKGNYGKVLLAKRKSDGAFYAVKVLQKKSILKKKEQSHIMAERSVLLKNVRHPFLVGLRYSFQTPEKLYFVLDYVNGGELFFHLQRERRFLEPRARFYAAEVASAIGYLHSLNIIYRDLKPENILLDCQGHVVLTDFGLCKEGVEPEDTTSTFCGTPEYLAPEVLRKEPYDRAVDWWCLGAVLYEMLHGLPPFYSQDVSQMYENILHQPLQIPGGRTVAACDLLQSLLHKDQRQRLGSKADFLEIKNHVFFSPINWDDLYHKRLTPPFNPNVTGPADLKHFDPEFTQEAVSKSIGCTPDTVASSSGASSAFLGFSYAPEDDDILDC
To be noted: at 0.1 µM.

Assay [5] addresses T2, Serine/threonine-protein kinase Sgk2 (Homo sapiens). To be noted: at 1 µM.
The target in assay [6] is T3, Serine/threonine-protein kinase Sgk3 (Homo sapiens) (UniProt Q96BR1).
T3 sequence (whole entry): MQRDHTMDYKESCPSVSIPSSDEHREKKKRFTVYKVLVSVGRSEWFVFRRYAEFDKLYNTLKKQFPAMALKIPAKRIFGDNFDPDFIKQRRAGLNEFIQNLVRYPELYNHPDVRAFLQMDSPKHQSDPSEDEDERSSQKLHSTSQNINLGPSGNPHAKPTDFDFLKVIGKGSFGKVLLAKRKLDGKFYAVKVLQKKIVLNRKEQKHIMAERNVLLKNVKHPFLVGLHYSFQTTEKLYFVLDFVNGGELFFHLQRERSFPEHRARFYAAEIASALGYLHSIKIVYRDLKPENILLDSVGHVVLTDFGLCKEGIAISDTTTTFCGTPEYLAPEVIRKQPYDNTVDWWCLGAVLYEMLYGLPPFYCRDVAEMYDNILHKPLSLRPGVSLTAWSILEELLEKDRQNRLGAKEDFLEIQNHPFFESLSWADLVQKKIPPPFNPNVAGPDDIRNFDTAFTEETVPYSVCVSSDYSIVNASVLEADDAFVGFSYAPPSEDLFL
To be noted: at 0.1 µM.

The target of assay [7] is T3, Serine/threonine-protein kinase Sgk3 (Homo sapiens). Particulars: at 1 µM.
In assay [8] the target is 5'-AMP-activated protein kinase catalytic subunit alpha-1 (Homo sapiens) (UniProt Q13131). To be noted: at 0.1 µM.
For assay [9] the target is unchanged. Particulars: at 1 µM.
For assay [10], the target named is 5'-AMP-activated protein kinase catalytic subunit alpha-2 (Homo sapiens) (UniProt P54646). To be noted: at 0.1 µM.
For assay [11] the target is unchanged. To be noted: at 1 µM.
In assay [12] the target is T4, NUAK family SNF1-like kinase 1 (Homo sapiens) (UniProt O60285).
T4 sequence (whole entry): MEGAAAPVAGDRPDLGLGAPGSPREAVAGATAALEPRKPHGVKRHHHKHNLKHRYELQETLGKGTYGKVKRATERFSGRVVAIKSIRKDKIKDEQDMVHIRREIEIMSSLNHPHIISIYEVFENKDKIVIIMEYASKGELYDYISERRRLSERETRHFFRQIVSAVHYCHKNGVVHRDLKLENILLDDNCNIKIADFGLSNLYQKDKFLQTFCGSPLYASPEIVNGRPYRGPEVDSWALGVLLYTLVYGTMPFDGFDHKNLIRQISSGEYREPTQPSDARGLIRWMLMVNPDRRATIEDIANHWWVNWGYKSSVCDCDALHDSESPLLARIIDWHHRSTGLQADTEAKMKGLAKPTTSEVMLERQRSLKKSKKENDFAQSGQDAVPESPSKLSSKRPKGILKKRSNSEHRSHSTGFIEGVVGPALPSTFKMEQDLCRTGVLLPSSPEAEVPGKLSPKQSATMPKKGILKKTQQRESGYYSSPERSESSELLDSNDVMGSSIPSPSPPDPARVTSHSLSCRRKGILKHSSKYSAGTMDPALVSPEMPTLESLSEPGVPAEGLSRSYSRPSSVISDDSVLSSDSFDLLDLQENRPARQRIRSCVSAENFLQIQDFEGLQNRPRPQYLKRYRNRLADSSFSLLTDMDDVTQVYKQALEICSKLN
To be noted: at 0.1 µM.

The target of assay [13] is T4, NUAK family SNF1-like kinase 1 (Homo sapiens). Particulars: at 1 µM.
Assay [14] addresses T5, Serine/threonine-protein kinase BRSK1 (Homo sapiens) (UniProt Q8TDC3).
T5 sequence (whole entry): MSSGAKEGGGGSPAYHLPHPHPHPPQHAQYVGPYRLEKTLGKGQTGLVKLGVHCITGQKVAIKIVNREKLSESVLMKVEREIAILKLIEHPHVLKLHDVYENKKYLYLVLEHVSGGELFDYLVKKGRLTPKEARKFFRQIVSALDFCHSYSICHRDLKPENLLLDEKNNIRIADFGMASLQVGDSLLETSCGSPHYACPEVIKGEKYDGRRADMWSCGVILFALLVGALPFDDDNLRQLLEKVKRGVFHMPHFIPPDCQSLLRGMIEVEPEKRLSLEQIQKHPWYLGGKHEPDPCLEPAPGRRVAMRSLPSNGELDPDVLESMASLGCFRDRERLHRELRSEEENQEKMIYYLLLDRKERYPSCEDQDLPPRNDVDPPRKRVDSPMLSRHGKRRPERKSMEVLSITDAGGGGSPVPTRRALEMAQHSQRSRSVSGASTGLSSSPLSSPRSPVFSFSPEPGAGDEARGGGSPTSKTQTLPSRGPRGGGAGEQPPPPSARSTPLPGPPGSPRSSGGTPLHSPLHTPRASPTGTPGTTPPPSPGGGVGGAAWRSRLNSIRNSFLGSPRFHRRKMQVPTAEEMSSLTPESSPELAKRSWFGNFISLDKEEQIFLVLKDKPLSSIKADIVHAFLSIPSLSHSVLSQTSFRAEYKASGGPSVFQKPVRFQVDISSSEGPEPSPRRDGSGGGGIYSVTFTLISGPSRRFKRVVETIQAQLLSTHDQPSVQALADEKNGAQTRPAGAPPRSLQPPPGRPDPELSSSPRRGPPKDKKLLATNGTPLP
Particulars: at 0.1 µM.

Assay [15] addresses T5, Serine/threonine-protein kinase BRSK1 (Homo sapiens). Particulars: at 1 µM.
The target of assay [16] is T6, Serine/threonine-protein kinase BRSK2 (Homo sapiens) (UniProt Q8IWQ3).
T6 sequence (whole entry): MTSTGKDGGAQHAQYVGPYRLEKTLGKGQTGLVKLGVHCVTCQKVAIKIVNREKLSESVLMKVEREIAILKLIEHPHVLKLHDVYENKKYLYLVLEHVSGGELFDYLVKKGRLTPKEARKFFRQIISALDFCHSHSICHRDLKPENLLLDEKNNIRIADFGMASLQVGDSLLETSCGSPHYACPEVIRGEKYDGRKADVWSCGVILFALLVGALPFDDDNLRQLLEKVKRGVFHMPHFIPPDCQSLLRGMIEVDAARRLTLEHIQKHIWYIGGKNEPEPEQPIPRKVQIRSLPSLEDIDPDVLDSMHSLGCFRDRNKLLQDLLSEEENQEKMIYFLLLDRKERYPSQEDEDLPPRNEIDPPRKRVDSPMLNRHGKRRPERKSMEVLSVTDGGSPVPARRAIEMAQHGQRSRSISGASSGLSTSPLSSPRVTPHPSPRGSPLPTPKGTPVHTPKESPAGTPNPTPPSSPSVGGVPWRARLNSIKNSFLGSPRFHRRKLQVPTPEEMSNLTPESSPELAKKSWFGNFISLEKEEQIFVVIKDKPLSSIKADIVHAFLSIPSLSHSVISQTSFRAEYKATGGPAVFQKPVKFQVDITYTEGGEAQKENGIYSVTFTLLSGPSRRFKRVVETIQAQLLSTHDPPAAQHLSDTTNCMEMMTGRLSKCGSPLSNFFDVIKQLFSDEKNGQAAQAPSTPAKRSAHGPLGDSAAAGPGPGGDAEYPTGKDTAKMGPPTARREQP
To be noted: at 0.1 µM.

Assay [17] addresses T6, Serine/threonine-protein kinase BRSK2 (Homo sapiens). Particulars: at 1 µM.
The target in assay [18] is Calcium/calmodulin-dependent protein kinase type 1D (Homo sapiens) (UniProt Q8IU85). To be noted: at 0.1 µM.
The target is the same in assay [19]. Particulars: at 1 µM.
In assay [20] the target is Calcium/calmodulin-dependent protein kinase type II subunit alpha (Homo sapiens) (UniProt Q9UQM7). Particulars: at 0.1 µM.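 Also: reported values are averages (mean inhibition of CAMK2A).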

The structures appear in SMILES notation.

Chain of Calcium/calmodulin-dependent protein kinase type 1D (Homo sapiens) (Q8IU85 whole entry, looked up): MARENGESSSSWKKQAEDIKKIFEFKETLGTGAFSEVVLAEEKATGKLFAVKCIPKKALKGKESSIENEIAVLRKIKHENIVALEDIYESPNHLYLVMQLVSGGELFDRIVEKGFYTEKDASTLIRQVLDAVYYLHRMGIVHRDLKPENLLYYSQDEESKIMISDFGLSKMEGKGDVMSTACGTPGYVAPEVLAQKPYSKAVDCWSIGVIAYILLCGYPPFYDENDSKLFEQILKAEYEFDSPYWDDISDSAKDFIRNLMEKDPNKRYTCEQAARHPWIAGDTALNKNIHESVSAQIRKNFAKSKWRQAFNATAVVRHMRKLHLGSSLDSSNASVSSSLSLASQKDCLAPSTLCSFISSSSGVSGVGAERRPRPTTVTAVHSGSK
Chain of 5'-AMP-activated protein kinase catalytic subunit alpha-1 (Homo sapiens) (Q13131 whole entry, looked up): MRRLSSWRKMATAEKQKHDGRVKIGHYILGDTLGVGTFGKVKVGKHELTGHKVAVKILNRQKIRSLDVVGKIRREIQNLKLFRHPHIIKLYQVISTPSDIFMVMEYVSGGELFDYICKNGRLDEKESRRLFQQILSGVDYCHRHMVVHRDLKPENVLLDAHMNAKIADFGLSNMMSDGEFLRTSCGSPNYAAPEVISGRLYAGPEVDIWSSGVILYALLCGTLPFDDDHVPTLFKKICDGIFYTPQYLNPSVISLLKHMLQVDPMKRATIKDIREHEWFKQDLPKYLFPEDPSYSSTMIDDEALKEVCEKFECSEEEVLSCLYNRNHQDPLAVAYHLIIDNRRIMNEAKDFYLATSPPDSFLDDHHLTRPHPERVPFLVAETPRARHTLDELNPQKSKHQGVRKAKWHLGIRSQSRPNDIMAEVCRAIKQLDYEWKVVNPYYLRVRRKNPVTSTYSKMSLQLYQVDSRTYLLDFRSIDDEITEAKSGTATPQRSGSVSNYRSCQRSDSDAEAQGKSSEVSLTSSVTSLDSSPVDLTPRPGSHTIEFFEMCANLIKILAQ
Chain of 5'-AMP-activated protein kinase catalytic subunit alpha-2 (Homo sapiens) (P54646 whole entry, looked up): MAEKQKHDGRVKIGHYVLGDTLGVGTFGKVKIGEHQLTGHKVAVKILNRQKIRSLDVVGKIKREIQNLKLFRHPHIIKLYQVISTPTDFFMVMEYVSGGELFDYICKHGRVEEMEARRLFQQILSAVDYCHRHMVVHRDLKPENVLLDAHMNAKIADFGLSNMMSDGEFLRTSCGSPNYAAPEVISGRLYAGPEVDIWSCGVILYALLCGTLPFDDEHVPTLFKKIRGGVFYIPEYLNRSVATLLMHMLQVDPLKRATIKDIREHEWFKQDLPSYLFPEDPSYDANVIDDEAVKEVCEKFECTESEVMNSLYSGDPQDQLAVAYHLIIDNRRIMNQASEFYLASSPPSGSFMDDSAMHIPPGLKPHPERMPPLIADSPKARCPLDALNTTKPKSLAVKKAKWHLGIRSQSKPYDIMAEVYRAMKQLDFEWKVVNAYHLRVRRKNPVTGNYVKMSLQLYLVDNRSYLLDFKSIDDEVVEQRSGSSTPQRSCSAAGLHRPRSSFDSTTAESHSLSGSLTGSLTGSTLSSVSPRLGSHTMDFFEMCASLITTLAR
Chain of Ribosomal protein S6 kinase alpha-6 (Homo sapiens) (Q9UK32 whole entry): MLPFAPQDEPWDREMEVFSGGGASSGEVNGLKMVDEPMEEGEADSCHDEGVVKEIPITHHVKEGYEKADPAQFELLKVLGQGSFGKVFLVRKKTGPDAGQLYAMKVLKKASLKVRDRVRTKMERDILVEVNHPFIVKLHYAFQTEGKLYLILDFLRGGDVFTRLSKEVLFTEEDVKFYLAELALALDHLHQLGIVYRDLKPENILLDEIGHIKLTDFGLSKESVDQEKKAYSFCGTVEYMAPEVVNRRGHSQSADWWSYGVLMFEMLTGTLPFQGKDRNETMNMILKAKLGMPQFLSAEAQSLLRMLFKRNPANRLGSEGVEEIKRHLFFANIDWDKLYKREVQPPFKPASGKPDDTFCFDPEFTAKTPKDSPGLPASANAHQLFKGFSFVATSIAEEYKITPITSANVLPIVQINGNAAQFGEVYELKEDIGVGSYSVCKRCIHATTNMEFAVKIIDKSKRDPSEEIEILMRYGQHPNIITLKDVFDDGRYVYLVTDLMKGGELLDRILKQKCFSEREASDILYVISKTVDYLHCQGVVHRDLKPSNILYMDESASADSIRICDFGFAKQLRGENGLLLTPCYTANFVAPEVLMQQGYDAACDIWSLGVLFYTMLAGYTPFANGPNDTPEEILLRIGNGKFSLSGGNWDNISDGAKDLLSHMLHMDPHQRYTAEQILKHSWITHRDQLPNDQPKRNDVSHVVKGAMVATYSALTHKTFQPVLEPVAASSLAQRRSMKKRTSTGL
Chain of Calcium/calmodulin-dependent protein kinase type II subunit alpha (Homo sapiens) (Q9UQM7 whole entry): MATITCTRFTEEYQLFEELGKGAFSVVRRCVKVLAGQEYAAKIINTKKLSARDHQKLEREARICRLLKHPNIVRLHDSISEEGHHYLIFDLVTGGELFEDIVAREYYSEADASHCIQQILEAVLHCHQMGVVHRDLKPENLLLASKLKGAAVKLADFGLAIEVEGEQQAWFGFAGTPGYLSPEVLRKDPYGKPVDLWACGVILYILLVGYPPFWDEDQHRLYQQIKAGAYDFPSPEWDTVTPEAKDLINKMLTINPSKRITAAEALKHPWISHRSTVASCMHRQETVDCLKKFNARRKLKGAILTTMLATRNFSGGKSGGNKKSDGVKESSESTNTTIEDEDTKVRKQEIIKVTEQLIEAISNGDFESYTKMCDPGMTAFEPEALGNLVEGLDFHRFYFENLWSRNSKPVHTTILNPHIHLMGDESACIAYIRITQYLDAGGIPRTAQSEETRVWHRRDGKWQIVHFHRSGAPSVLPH

As for `CC(C)c1ccc(Nc2nccc(-c3cnn4ncccc34)n2)cc1`, the inhibition in [1] was 1.84%; in assay [2], 1.8%; in assay [3], 3.19%; in [4], 0.34%; in assay [5] it was 3.21%; in assay [6], 2.01%. Besides, the inhibition was 0.79% in assay [7]; 1.84% in assay [8]; 3.55% in assay [9]; 2.35% in assay [10]; 4.11% in assay [11]; 12.6% in [12]. The inhibition is 48.9% in assay [13]; -0.04% in assay [14]; 3.13% in assay [15]; 1.33% in [16]; 4.11% in assay [17]; -0.71% in assay [18]. In addition, the values for the inhibition in assay [19] and in assay [20] were 2.35% and 1.42%, respectively.
With `CN(C)CCCn1c(-c2nonc2N)nc2cnccc21`, the inhibition in [1] was determined as 4.47%; in assay [2], 2.27%; in assay [3], 4.15%; in assay [4], 2.98%; in assay [5], 2.34%; in assay [6] it was 2.21%. Moreover, the inhibition worked out at 3.38% in assay [7]; 2.93% in [8]; 2.04% in assay [9]; 3.05% in assay [10]; 5.42% in assay [11]; 3.04% in assay [12]. Also, the inhibition in assay [13] was -0.59%; in assay [14], 1.23%; in assay [15], 0.57%; in [16] it was 0.27%; in [17] it was 1.19%; in assay [18], 0.27%. In addition, the inhibition in assay [19] was -0.73%; in assay [20], 2.81%.
As for `COc1cccc(-n2ncc3c(N/N=C/c4ccc(C)cc4)ncnc32)c1`, the inhibition amounted to 3.14% in [1]; 0.12% in assay [2]; 3.62% in assay [3]; 1.23% in assay [4]; 2.8% in [5]; 3.8% in [6]. In addition, the inhibition was found to be 2.61% in assay [7]; 1.9% in assay [8]; 6.98% in assay [9]; 7.16% in assay [10]; 6% in assay [11]; 6.88% in [12]. Moreover, the inhibition came out at 16.2% in [13]; 6.04% in assay [14]; 9.05% in assay [15]; 5.73% in [16]; 12.7% in assay [17]; 0.52% in [18]. In addition, the figures for the inhibition in assay [19] and in assay [20] were 3.47% and 3.6%, respectively.

In general, inhibition refers to the drop in the measured response relative to a control, in per cent.

(Values after ChEMBL document CHEMBL1961873, “Compounds: GSK PKIS; Assays: Nanosyn kinase panel” (2012).)
